High-throughput results (PubChem)
TDP1 cell CPT – growth inhibition of DT40 Tdp1-/-;hTDP1 cells with camptothecin (screen for TDP1 inhibitors); chicken DT40 Tdp1-/-;hTDP1 cells + 20 nM CPT, ATP luminescence, 48 h; AID 686979; hit rate 12% among 420,000; Potency, µM (titrated, usually from 46.2 µM), inactives show top-dose activity change, negative = growth inhibition, actives largely listed as inhibitors; also: potency is read from the fitted curve at half-maximal effect; nearly all actives have a fitted effect of over 55% in size
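Chicken DT40 Tdp1-/- cells stably complemented with human TDP1 were seeded at 400 cells/well in medium containing 20 nM camptothecin, exposed to pin-transferred compounds, and grown at 37 °C for at least 48 hr. Viability was read as ATP luminescence.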
Giardia killer – Giardia lamblia killing; Giardia lamblia trophozoite viability; activity change, % at 7.66 µM, hits read low; hit rate 0.15% among 340,000; AID 540267; in the data active = activity change below about -80%; inconclusive = between about -30% and that limit;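 also: parasites exposed to compound for two days anaerobically before the ATP read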
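Trophozoite viability was measured as ATP-dependent luminescence, read 15-30 min after reagent addition. Before that, parasites at 100 cells/well were exposed to compounds for 48 h, anaerobically, at 37 deg C.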
TDP1 inh – TDP1 (human) enzyme inhibition; Q9NUW8; recombinant TDP1, AlphaScreen DNA substrate cleavage; Potency, µM (titrated, usually from 130 µM), for the others: at the top dose activity change, negative = inhibition, hits mostly inhibitors; hit rate 0.28% among 350,000; AID 485290; also: potency is read from the fitted curve at half-maximal effect; nearly all actives have a fitted effect of over 40% in size
Target sequence (Q9NUW8 whole entry, looked up): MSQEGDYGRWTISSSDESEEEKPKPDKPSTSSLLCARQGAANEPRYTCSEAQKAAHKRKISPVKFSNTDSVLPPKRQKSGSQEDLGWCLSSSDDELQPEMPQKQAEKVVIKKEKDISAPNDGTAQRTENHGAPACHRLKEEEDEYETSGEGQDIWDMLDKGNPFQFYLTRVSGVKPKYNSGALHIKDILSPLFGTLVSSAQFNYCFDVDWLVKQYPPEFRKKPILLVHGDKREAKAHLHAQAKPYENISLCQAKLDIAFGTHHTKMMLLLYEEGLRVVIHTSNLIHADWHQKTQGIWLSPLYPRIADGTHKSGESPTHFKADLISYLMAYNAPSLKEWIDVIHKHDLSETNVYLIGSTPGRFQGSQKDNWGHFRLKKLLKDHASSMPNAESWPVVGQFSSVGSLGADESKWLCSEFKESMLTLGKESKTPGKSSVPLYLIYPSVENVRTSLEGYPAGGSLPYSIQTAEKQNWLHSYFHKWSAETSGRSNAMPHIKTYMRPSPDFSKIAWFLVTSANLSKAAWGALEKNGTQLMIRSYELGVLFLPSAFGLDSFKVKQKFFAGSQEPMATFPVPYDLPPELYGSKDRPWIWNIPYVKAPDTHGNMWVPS
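Enzyme-compound mixtures sat 15 min at room temperature, followed by a 5 min reaction with 15 nM final substrate and 10 min with AlphaScreen beads. Recombinant human Tdp1 was used at 1 nM final.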
IL-1B inflam inh – inflammasome signaling inhibition, IL-1 beta readout; THP-1 LPS/ATP IL-1B secretion, AlphaLISA, 16 h; active compounds read low; activity change, % at 57.5 µM; hit rate 4.7% among 360,000; AID 743279; in the data active = activity change below about -50%; inconclusive = mostly about -30% to -49%
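THP-1 cells pretreated 1 hr with compounds (up to 57.5 uM final), then stimulated with LPS (250 ng/mL final) plus ATP (1.25 mM final); secreted IL-1B measured by AlphaLISA after 16 hr, decreased signal indicating inhibition.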
TDP1 cell noCPT – qHTS for Inhibitors of human tyrosyl-DNA phosphodiesterase 1 (TDP1): qHTS in cells in absence of CPT; DT40 Tdp1-/- hTDP1 cells, no CPT, ATP luminescence, 48 h; Potency, µM (top dose mostly 46.2 µM), without a hit: top-dose activity change, negative = growth inhibition, actives largely listed as inhibitors; hit rate 15% among 420,000; also: potency is read from the fitted curve at half-maximal effect; nearly all actives have a fitted effect of over 55% in size
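Luminescent ATP content (CellTiter-Glo) served as the growth readout. Knockout chicken DT40 cells expressing human TDP1 were exposed to compounds without camptothecin for a minimum 48 hr at 37 °C.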
ELG1 repair inh – inhibitors of ELG1-dependent DNA repair in HEK293T cells. HEK293T ELG1-luciferase reporter, luminescence, 16 h; DNA damage induced by 5-fluorouridine. hit rate 2.3% among 330,000. AID 504467. Potency, µM (doses to about 46.1 µM), inactives show top-dose activity change, negative = inhibition, most hits filed as inhibitors; also: potency is read from the fitted curve at half-maximal effect; nearly all actives have a fitted effect of over 55% in size
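Luminescence from the luciferase reporter, measured 30 min after ONE-Glo reagent at room temperature, was the read-out. Beforehand, 2,000 cells per well were exposed for 16 hr at 37 °C to 5-fluorouridine together with compound or vehicle.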
Starred values were filed as active, the others as inactive; i = inactive; ? = inconclusive; · = no result given; [ ] = another dose, or the depositor's remark. Sampled rows, rich in hits. Any-hit rate of the full collection: about 19%. Unless noted, calls follow the shape of the dose curve; as a rule, active = well fitted curve in the direction sought with a large enough effect; inconclusive = small, poorly fitted or top-dose-only effect, or another doubt; inactive = no such curve, though single readings can be large; an effect the other way counts as inactive or inconclusive. % is scaled to controls: 0 for no effect and ±100 for the full control effect.

SMILES	TDP1 cell CPT	Giardia killer	TDP1 inh	IL-1B inflam inh	TDP1 cell noCPT	ELG1 repair inh
CCOC(=O)c1cccc(NC(=O)/C=C/c2ccc3c(c2)OCO3)c1	?	10.1	2.7%	-89.5*	18.4µM*	?
O=C(c1ccc(Cl)c(S(=O)(=O)N2CCc3ccccc3C2)c1)N1CCN(c2ccccc2)CC1	3.66µM*	0.5	1.1%	-10.7	?	?
Cc1ccccc1-c1nn2c(=O)cc(CN3CCN(C(=O)c4ccc(C(C)(C)C)cc4)CC3)nc2s1	8.2µM*	·	2.7%	·	7.31µM*	·
Cc1ccc(OCCNCC(O)COc2ccccc2)cc1 (stereo unspecified)	-28.2%	22.0	·	-26.2	-15.3%	2.3%
Cc1ccc(-c2csc3nc(SCC(=O)N(C)C)n(Cc4ccccc4)c(=O)c23)cc1	11.6µM*	-9.7	3.0%	-21.7	13µM*	20.6µM*
CC(=O)c1cc(-c2ccc(F)cc2)n(CCC(=O)NCc2ccccc2C)c1C	16.4µM*	·	1.0%	·	?	·
Cc1ccsc1/C=C/C1=Cc2c(sc(NC(=O)CSc3n[nH]c(N)n3)c2C#N)C(C)(C)C1	23.1µM*	-9.7	5.1%	-63.1*	14.6µM*	?
C=CCN1C(=O)[C@@H]2Cc3c([nH]c4ccccc34)C(c3ccc(O)cc3)N2C1=S (stereo partly specified)	?	8.0	·	-11.3	16.4µM*	0.0%
O=C(Nc1ccc(Cc2ccncc2)cc1)c1ccc(N2CCOCC2)c([N+](=O)[O-])c1	-12.6%	-5.8	5.5%	-17.8	?	?
COc1ccc(/C=C2/SC(=S)N(CCCC(=O)Nc3ccc(O)cc3)C2=O)cc1	?	-6.5	·	-16.7	?	-9.4%
CC(=O)CC1(OC(C)=O)C(=O)N(C)c2ccccc21 (stereo unspecified)	3.66µM*	3.0	5.1%	?	2.91µM*	?
Cc1oc(-c2ccccc2NS(C)(=O)=O)nc1CN(C)Cc1ccc(Cl)cc1	-5.4%[9.04 µM]	·	·	·	20.6µM*	·
Cc1ccc(OCC(=O)Nc2ccc(OCc3cc(=O)n4ccsc4n3)cc2)cc1C	-28.7%	·	6.4%	·	?	·
COc1ccc(-c2cc(=O)c3cc(F)ccc3[nH]2)cc1	?	-4.6	2.0%[234 µM]	1.6	?	?
Cc1ccc(C)c(N2CCN(C(=O)c3ccc(CS(=O)(=O)c4ccc(Br)cc4)o3)CC2)c1	?	·	7.0%	·	?	·
NC(=O)CSc1nc2scc(-c3ccc(Cl)cc3)c2c(=O)n1Cc1ccccc1	9.2µM*	-20.1	0.0%	55.3	8.2µM*	16.4µM*
Cn1cnc([N+](=O)[O-])c1Cl	?	-8.2	·	-94.8*	?	0.0%
COc1ccc(S(=O)(=O)N2CCN(C(=O)c3ccco3)CC2)cc1C(C)(C)C	?	-1.9	·	-4.0	?	-4.8%
COc1ccc(OCCCC(=O)Nc2cc(S(=O)(=O)N3CCCCC3)ccc2OC)cc1	-19.6%	-5.5	1.2%	58.7	-25.8%	-25.2%
COc1cccc(C2c3[nH]c4ccccc4c3CCN2Cc2cnn(C)c2)c1 (stereo unspecified)	-11.8%	-15.1	·	-13.3	-22.4%	?
CCN(CC)c1nc2cc(OC)ccc2cc1C#N	20.6µM*	-18.2	?	0.8	16.4µM*	-19.5%
Cc1ccc(-n2cc(-c3ccc([N+](=O)[O-])cc3)[nH]c2=S)c(C)c1	16.4µM*	-16.0	7.9%	-1.6	16.4µM*	-28.8%
CCN(CC)CCNC(=O)c1ccc2c(c1)sc1nc(-c3ccc(F)cc3)cn12	5.8µM*	·	5.2%	·	3.26µM*	·
CCCNC(=O)c1cc2n(n1)CCCN(Cc1ccc(C)cc1)C2=O	-16.5%	·	3.8%	·	-11.7%	·
CCCCn1c(=N)c(S(=O)(=O)c2ccc(C)cc2)cc2c(=O)n3cc(C)ccc3nc21	-4.5%	·	9.3%	·	0.7%	·
